From PubChem BioAssay
FBPA coupling cs: inhibits coupling enzyme system, counter-screen for aldolase hits. coupling enzyme system counterscreen, AmpLite Red fluorescence. activity change, negative = inhibition, % at 58.2 µM, hits read low. actives 0.67% (n = 290,000); in the data active = activity change below about -30%
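Counterscreen lacking aldolase: glyceraldehyde-3-phosphate coupling-enzyme reagent preincubated 10 min at RT with compound (at 57.5 uM final), then substrate/coupling system with AmpLite Red added; fluorescence read at 525/598 nm after 20 min RT.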
USP2a block: inhibitors of human ubiquitin-specific protease USP2a; O75604; USP2 core, Ub-CHOP2 coupled fluorogenic reporter, 485/531; Potency, µM (series often up to 38.3 µM), for inactives: top-dose activity change, negative = inhibition, most hits filed as inhibitors; actives 0.01% (n = 330,000); AID 463254;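 also: potency is read from the fitted curve at half-maximal effect; plate controls were DMSO wells for no effect and full inhibition by NEM control for full effect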
Target sequence (O75604 whole entry, looked up): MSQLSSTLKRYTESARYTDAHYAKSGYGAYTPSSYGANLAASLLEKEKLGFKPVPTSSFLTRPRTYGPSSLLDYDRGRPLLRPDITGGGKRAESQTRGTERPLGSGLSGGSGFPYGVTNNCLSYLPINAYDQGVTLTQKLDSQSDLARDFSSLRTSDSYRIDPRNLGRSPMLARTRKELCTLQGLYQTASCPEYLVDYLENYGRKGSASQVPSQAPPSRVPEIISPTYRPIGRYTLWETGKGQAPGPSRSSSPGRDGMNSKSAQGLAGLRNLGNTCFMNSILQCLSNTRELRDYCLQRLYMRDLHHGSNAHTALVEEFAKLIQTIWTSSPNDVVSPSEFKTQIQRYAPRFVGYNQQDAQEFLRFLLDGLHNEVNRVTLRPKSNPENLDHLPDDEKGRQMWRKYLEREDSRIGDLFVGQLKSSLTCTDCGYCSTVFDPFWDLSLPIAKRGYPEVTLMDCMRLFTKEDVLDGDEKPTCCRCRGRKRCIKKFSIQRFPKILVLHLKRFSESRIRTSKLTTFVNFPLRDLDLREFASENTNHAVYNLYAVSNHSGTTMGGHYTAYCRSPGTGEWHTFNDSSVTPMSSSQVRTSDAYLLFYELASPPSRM
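Deubiquitinase activity read as fluorescence (485/531 nm) after Ub-CHOP2 cleavage activates the enterokinase reporter on its substrate; USP2 core 10nM, Ub-CHOP2 and substrate 25nM each, 30min compound preincubation then 60min RT; data normalized to NEM, curves fitted.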
USP1 inh: inhibitors of human USP1/UAF1 deubiquitinase; recombinant USP1/UAF1, Ub-Rhodamine cleavage fluorescence; O94782; actives 0.23% (n = 390,000); Potency, µM (doses to about 57.1 µM), inactives show at the highest dose activity change, negative = inhibition, usual class: inhibitors; AID 743255; also: potency is read from the fitted curve at half-maximal effect; nearly all actives have a fitted effect of over 60% in size
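1 nM enzyme complex + cpd, 15 min RT; start with Ub-Rho 150nM final; kinetic fluorescence ex 480/em 540, 6 reads q60 s. Buffer 50mM HEPES pH 7.8, 0.5mM EDTA, 0.1 mg/ml BSA, 1mM TCEP, 0.01% Tween-20.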
GALK inh: inhibitors of human galactokinase; Potency, µM (highest dose often 57.5 µM), for the others: at the highest dose activity change, negative = inhibition, hits mostly inhibitors; Purified GALK, Kinase-Glo residual ATP luminescence; actives 0.007% (n = 270,000); P51570; AID 1868; also: potency is read from the fitted curve at half-maximal effect
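Quantitative HTS: GALK 5 nM, ATP 35 uM, galactose 100 uM, 1 h room temperature, then luciferase-based ATP detection.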
PLK1 PBD block: PLK1 (human) polo-box domain binding inhibition. Plk1 PBD binding of FITC phosphopeptide, fluorescence polarization. Potency, µM, without a hit: max response, negative = inhibition, usual class: inhibitors. actives 2.8% (n = 360,000); also: potency is read from the fitted curve at half-maximal effect; series mostly up to about 57 µM; nearly all actives have a fitted effect of over 65% in size
VDR inh: vitamin D3 receptor (human) inhibition; actives 0.93% (n = 400,000); Potency, µM, inactives show max response, negative = inhibition, hits mostly inhibitors; AID 504847; VDR-SRC2-3 peptide fluorescence polarization, 2 h; also: potency is read from the fitted curve at half-maximal effect
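VDR–SRC2-3 interaction, FP format. Cmpds 23 nl via pintool, brief spin, 2 h ambient incubation.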
Active calls of the source: *; u = inconclusive; x = not tested or not shown. This is a sample that favours compounds with a hit; in the whole collection about 3.2% have one here. Unless noted, calls follow the shape of the dose curve; as a rule, active = well fitted curve in the direction sought with a large enough effect; inconclusive = small, poorly fitted or top-dose-only effect, or another doubt; inactive = no such curve, though single readings can be large; an effect the other way counts as inactive or inconclusive. Unless noted, % is scaled to controls: 0 for no effect and ±100 for the full control effect.

SMILES	FBPA coupling cs	USP2a block	USP1 inh	GALK inh	PLK1 PBD block	VDR inh
O=C(O)CSc1c(O)c2ccccc2[nH]c1=O	-8	0%	-13%	-6%	21µM*	-24%
Cn1nc(-c2ccccn2)nc2c(=O)n(C)c(=O)nc1-2	-76*	16%	0.032µM*	1µM*	-11%	10%
O=C(NCc1ccc(Cl)cc1)C1(c2cccs2)CCOCC1	x	x	-23%	x	x	1%
CC(=O)Nc1ccc(S(=O)(=O)NC(C)C(=O)NC(C)c2ccccc2)cc1 (stereo unspecified)	0	1%	u	15%	12µM*	-29%
CC(=O)c1ccc(N2CCN(c3ccc(C(N)=O)cc3[N+](=O)[O-])CC2)cc1	5	0%	-24%	4%	-4%	-4%
NS(=O)(=O)c1ccc(CNC(=O)/C=C/c2ccccc2)cc1	3	2%	-10%	x	27µM*	-2%
COC(=O)c1ccccc1Oc1nc(Cl)cc(OC)n1	2	0%	-15%	1%	-2%	-1%
CN(C)c1cccc(NC(=O)C2(C)CC2(Cl)Cl)c1 (stereo unspecified)	0	3%	-7%	0%	-9%	-1%
Cc1cccc(C)c1N1C(=O)[C@@H]2C(c3ccccc3Cl)=NO[C@@H]2C1=O	0	-2%	-7%	12%	-8%	1%
CCc1c(C(=O)Nc2ccccc2)c(C)[nH]c(=S)c1C#N	-6	1%	-12%	-1%	21µM*	15%
O=C(CNS(=O)(=O)c1ccccc1)N/N=C\c1ccc(Cl)cc1	2	0%	-11%	0%	24µM*	-18%
COC(=O)CS(=O)(=O)c1cccc2cccnc12	4	1%	-28%	8%	30µM*	-13%
CSC1=NSC2=NC(=O)/C(=C\c3ccc(OC(=O)c4ccco4)cc3)C(=N)N12	4	4%	-17%	-26%	u	-1%
N#Cc1c(N)n(-c2ccccc2)c(=O)c2cc([N+](=O)[O-])ccc12	4	2%	5%	3%	-15%	45µM*
O=C(OC[C@H]1O[C@@H](OC(=O)c2cc(O)c(O)c(OC(=O)c3cc(O)c(O)c(O)c3)c2)[C@H](OC(=O)c2cc(O)c(O)c(OC(=O)c3cc(O)c(O)c(O)c3)c2)[C@@H](OC(=O)c2cc(O)c(O)c(OC(=O)c3cc(O)c(O)c(O)c3)c2)[C@@H]1OC(=O)c1cc(O)c(O)c(OC(=O)c2cc(O)c(O)c(O)c2)c1)c1cc(O)c(O)c(OC(=O)c2cc(O)c(O)c(O)c2)c1	x	5µM*	x	x	x	x
CCOc1ccc(S(=O)(=O)NCc2ccccc2Cl)cc1C(N)=O	-37*	-3%	-5%	2%	-8%	-8%
CN(C)CC(CCC(CN(C)C)C(=O)c1ccccc1)C(=O)c1ccccc1 (stereo unspecified)	-1	5%	-10%	-2%	13µM*	45µM*
N=C1/C(=C/c2ccc(OCc3ccccc3F)cc2)C(=O)N=C2SC(CC(=O)N3CCOCC3)=NN12	12	3%	-9%	10%	38µM*	-14%
O=c1[nH][nH]cc1C=Nc1ccc(Cl)cc1	0	-1%	-2%	0%	-2%	12%
O=C(Nc1nc(-c2ccccn2)cs1)c1ccc(F)c(S(=O)(=O)N2CCOCC2)c1	x	-2%	u	x	12µM*	89µM*
O=C(CSc1ncn[nH]1)N1CCOCC1	0	1%	-7%	4%	-5%	-13%
CC(C)CCCC(C)N (stereo unspecified)	x	x	x	x	x	8%
CCCNC(=O)N(C)C[C@@H]1Oc2ncc(Br)cc2C(=O)N([C@H](C)CO)C[C@@H]1C	x	x	-5%	x	-20%	x
Nc1ccc2cc3ccccc3cc2c1	x	x	-18%	x	u	-21%
COc1ccccc1CNC(=O)CCS(=O)(=O)Cc1ccc(C)cc1	x	3%	-20%	-7%	27µM*	u
SMILES	FBPA coupling cs	USP2a block	USP1 inh	GALK inh	PLK1 PBD block	VDR inh
COc1cccc(-c2cc(C(F)(F)F)c(C#N)c(=O)[nH]2)c1	8	2%	-11%	3%	24µM*	71µM*
CCc1nnc(N/N=C/c2ccc(-c3ccc([N+](=O)[O-])cc3)o2)n1N	-37*	-2%	u	-1%	-5%	-24%
CC(=O)N1c2ccc(S(=O)(=O)NCCC(=O)NCCc3ccc(C)cc3)cc2CC1C (stereo unspecified)	2	4%	-19%	10%	30µM*	u
N#C/C(=C/c1ccncc1)c1nc2ccccc2c(=O)[nH]1	0	3%	-12%	x	-17%	-26%
Oc1ccc(/C=N\Nc2cc(N3CCOCC3)nc(N3CCOCC3)n2)c(O)c1	-20	1%	u	-5%	-6%	1%
COC1=CC(=O)C=C(OC)C1(O)CC(C)=O	x	x	-21%	x	u	-3%
O=C(CCC(=O)Nc1ccccc1Cl)N/N=C/c1ccccc1	-47*	3%	-11%	3%	-9%	-22%
Clc1ccccc1-c1nnc2sc(CCc3ccccc3)nn12	0	-4%	-16%	2%	7.5µM*	50µM*
CS(=O)(=O)N(CC(=O)NCc1ccc2c(c1)OCO2)Cc1ccccc1	0	-2%	-21%	1%	8.4µM*	u
Cc1nc(SCc2ccc(O)c([N+](=O)[O-])c2)n[nH]1	0	3%	-17%	0%	-15%	-13%
Cc1ccc(SCCN2CCC(C(C)(C)C)CCC2=O)cc1 (stereo unspecified)	0	0%	5%	x	-14%	-12%
CCn1c(N)c(C(=O)NCCCOC)sc1=S	-2	1%	-8%	-2%	21µM*	u
Cn1ncc2c1ncn1nc(CCc3ccccc3)nc21	3	1%	8%	-1%	1%	12%
CCC(C(=O)NC(C)c1ccccc1)C(=O)NC(C)c1ccccc1 (stereo unspecified)	-2	-1%	-13%	6%	3%	3%
COc1ccc(OC)c(S(=O)(=O)Nc2ccc(O)c3ccccc23)c1	-58*	1%	-13%	1%	u	-3%
O=C(N/N=C/c1ccc(N2CCCCC2)o1)c1ccccc1[N+](=O)[O-]	-8	0%	-14%	3%	-26%	40µM*
O=C(/C=C/c1ccccc1)NC(=S)Nc1ccc(N2CCOCC2)cc1	-2	2%	3%	0%	-12%	2%
CCOC(=O)c1c(CC(C)C)csc1N	-1	3%	-17%	-3%	u	-18%
CCC(CC)C(=O)Nc1cc(OC)c(OC)cc1C(=O)O	-10	3%	-13%	0%	19µM*	-15%
COc1ccc(OC)c(-c2cc(C(=O)Nc3sc4c(c3C#N)CCC(C)C4)c3ccccc3n2)c1 (stereo unspecified)	x	1%	-13%	1%	-6%	12%
O=C(c1ccc(Cl)c(Cl)c1)N1CCC(=O)N(C(CO)Cc2ccccc2)CC1 (stereo unspecified)	x	x	23%	x	27µM*	u
CC(CN1CCCCC1)OC(=O)Cc1ccc(Cl)cc1 (stereo unspecified)	1	1%	6%	3%	-4%	9%
